This is a sample that favours compounds with a hit; in the whole collection about 21% have one here.
Shiga toxin inh: Shiga toxin inhibition. 290,000 tested, 9.2% active. Vero cells, Shiga toxin protein synthesis inhibition reporter. inhibition, % at 38.7 µM. AID 2315; in the data active means inhibition mostly above about 28%, no sharp cut-off; inactive means mostly below about 43%; further: 0% is about no effect
AMA1-RON2 inh: disrupts binding of P. falciparum AMA1 to RON2; AlphaScreen AMA1-biotinylated RON2 peptide binding; Potency, µM (top dose mostly 58.2 µM), for the others: top-dose activity change, negative = inhibition, most hits filed as inhibitors; 360,000 tested, 0.2% active;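 further: potency means the concentration at half of the fitted maximal effect; 0% = vehicle wells and -100% = peptide control; nearly all actives have a fitted effect of over 45% in size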
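AMA1 (3D7) with his tag at 25 nM final met compounds first, then biotinylated RON2 peptide at 25 nM; detection used donor plus acceptor beads, 10 µg/mL apiece, read by AlphaScreen after 30 min at room temperature.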
Pf growth 48h: P. falciparum growth inhibition at 48 hours (one generation); P. falciparum luciferase growth in erythrocytes, 48 h; Potency, µM (top dose mostly 28.7 µM), without a hit: at the top dose activity change, negative = inhibition, most hits filed as inhibitors; 310,000 tested, 5.9% active; AID 504832; further: potency means the concentration at half of the fitted maximal effect; on the % scale 0 is the no-effect control and ±100 the full control effect
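A one-generation exposure of luciferase-tagged malaria parasites in RPMI 1640/Albumax erythrocyte culture, 37 C and 5% CO2. Inhibition is inferred from decreased luminescence after adding detection reagent.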
HCV inh: inhibitors of hepatitis C virus infection | Huh7.5.1 HCVcc-Cre infection, luciferase reporter, 44 h | AID 651820 | Potency, µM (doses to about 41.8 µM), without a hit: at the highest dose activity change, negative = inhibition, actives largely listed as inhibitors | 340,000 tested, 3.4% active; further: potency means the concentration at half of the fitted maximal effect; on the % scale 0 is the no-effect control and ±100 the full control effect
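Antiviral activity was scored by luciferase reporter output from cells infected with HCVcc-Cre (~0.5 moi) in presence of compound, 44 h infection period, cells seeded 1,000/well 4 h prior.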
CHX counter: counter-screen for Shiga toxin inhibitors: cycloheximide protein synthesis inhibition | cell reporter, cycloheximide protein synthesis inhibition counterscreen | max response, % | 300,000 tested, 12% active; in the data active means max response mostly above about 13%, no sharp cut-off; inactive means mostly below about 14%; further: read at 38.3 µM for the half of the compounds with a filed dose; 0% is about no effect
Pf growth 96h: inhibits malaria parasite growth, 96 h; P. falciparum luciferase reporter growth, 96 h; Potency, µM (doses to about 28.7 µM), inactives show top-dose activity change, negative = inhibition, usual class: inhibitors; 320,000 tested, 6.9% active; further: potency means the concentration at half of the fitted maximal effect; on the % scale 0 is the no-effect control and ±100 the full control effect
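Delayed-death screen, second-generation endpoint: infected erythrocytes, 2% hematocrit, 0.05% parasitemia final; 96 hours at 37 C, 5% CO2; luciferase detection reagent; luminescence decrease equals reduced growth.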
The depositor's hits bear a star; i = inactive; u = inconclusive; x = no result shown; [ ] = remark or other dose. Unless noted, the call rests on the fitted dose curve; in most records, active means well fitted curve in the direction sought with a large enough effect; inconclusive means small, poorly fitted or top-dose-only effect, or another doubt; inactive means no such curve, though single readings can be large; an effect the other way counts as inactive or inconclusive.

SMILES | Shiga toxin inh | AMA1-RON2 inh | Pf growth 48h | HCV inh | CHX counter | Pf growth 96h
CC(=O)O[C@@H]1[C@H]2[C@@H](C[C@@H](C)[C@@H]3CCC(=O)[C@@]13C)OC(=O)[C@@H]2C | -11 | 13% | 18% | -14% | 18* | 55%
CCOC(=O)c1nnsc1NC(C)=O | -9 | 4% | 2% | 2% | -2 | u
Cc1cccc(/C(N)=N/OC(=O)COc2ccccc2Cl)c1 | 21* | 95% | 52% | -15% | 66* | u
Cc1ccc(NC2CCCN(C(=O)c3cc4ncccn4n3)C2)cc1C (centres undefined) | -5 | -12% | -1% | 12% | -4 | u
NC(=O)C[C@H](NC(=O)c1ccc(Cl)cc1)C(=O)OCc1ccccc1 | x | -4% | x | 8% | x | x
COc1ccc(-c2cn3c(C)c(C(=O)N4CCCc5ccccc54)sc3n2)cc1 | x | -26% | x | 11µM* | x | x
CC(=O)Nc1c(C(=O)Nc2ccc3c(c2)OCO3)oc2ccccc12 | 114* | -13% | 252% | -9% | 42* | 268%
Cc1cc(C)n(C(=O)c2ccc(C)o2)n1 | -8 | -7% | 1% | 1% | 4 | x
CC(/C=N/NC(=O)c1nnn(-c2nonc2N)c1C(C)C)=C\c1ccccc1 | 92 | 12% | 44% | 10µM* | 29* | 12%
CCN(CC)CCNC(=O)c1ccc(NC(=O)c2cn(-c3ccccc3)nc2-c2cccs2)cc1 | 42 | -6% | 12µM* | 11µM* | 6 | u
O=C(CSc1ccc(Cl)cc1)Nc1ccc(-c2nc3ccccc3[nH]2)cc1 | 24 | 9%[11.6 µM] | 4.1µM* | -11% | -2 | 10%
CCOC(=O)[C@@H]1[C@H]2COc3ccc(Br)cc3[C@@H]2N2C(=O)N(c3ccc(C)cc3)C(=O)[C@]12C | -6 | -6% | u | 0% | 1 | 13µM*
C#CCOCCOCCOCCNc1nc(N2CCN(C(=O)CCCCCCCCCCNC(=O)[C@@H](CCC(=O)O)n3cc(CCCCCN)nn3)CC2)nc(N2CCN(C(=O)CCCCCCCCCCNC(=O)[C@@H](CCC(=O)O)n3cc(CCCCCN)nn3)CC2)n1 | x | 7% | 2.9µM* | 4% | x | u
CN(C)CCCNc1cc(C(C)(C)C)nc2c(-c3ccc(Cl)cc3)cnn12 | 53* | 44% | u | 10µM* | 40* | u
COC(=O)c1ccc(NC(=O)CC(=O)Nc2ccc(C(=O)OC)cc2)cc1 | -3 | 8% | 30% | 0% | -1 | 16%
CC1CCN(c2ccc(C(=O)O)cc2N)CC1 | -14 | -12% | 35% | -1% | 25* | 3.3µM*
CCc1ccc(NC(=O)[C@H](NC(=O)[C@@H]2Cc3ccccc3CN2)c2ccccc2)cc1 | 19 | 46% | -19% | 4% | 28* | u
Cc1nnc(SCc2nc3ccccc3[nH]2)s1 | 17 | 7% | 24% | 22% | -2 | 163%
CC(=O)N(Cc1ccccc1)C1CC(=O)N(Cc2ccccc2)C1=O (centres undefined) | x | -2% | x | 4% | x | x
Cc1ccc(C)c(NC(=S)c2ccccn2)c1 | 95* | u | 12µM* | -12% | 50* | 1µM*
CCOC(=O)c1sc(Nc2ccccc2Cl)nc1C | 88* | -6% | 113% | u | 42* | 152%
CCOc1ccc(NC(=O)CN2CCN(C(=O)c3ccco3)CC2)cc1S(=O)(=O)N1CCCC1 | x | -4%[11.6 µM] | u | 3% | x | 15µM*
Cc1ccc(Cl)cc1NC(=O)CN1CCN(S(=O)(=O)N2CCC(C)CC2)CC1 | 15 | -5% | 5% | u | -3 | 7%
COc1cc(/C=C/C(=O)OCC(=O)N2c3ccccc3NC(=O)C2(C)C)cc(OC)c1OC | x | 0% | u | u | x | u
CN(CC(=O)Nc1ccccc1Cl)C(=O)CSc1nnc(N)s1 | x | 1% | 0% | 11% | x | 5%
SMILES | Shiga toxin inh | AMA1-RON2 inh | Pf growth 48h | HCV inh | CHX counter | Pf growth 96h
O=C(CN1C(=O)/C(=C\c2cccc(Br)c2)Oc2ccccc21)NCCCN1CCOCC1 | 0 | -1% | u | 6.3µM* | 7 | u
COc1ccc(C(C)(NC(C)=O)c2nc(-c3cccc4cccnc34)cs2)cc1 (centres undefined) | x | 0% | x | x | x | x
CC(=O)Nc1c2c(nn1-c1ccccc1C)CS(=O)(=O)C2 | -3 | 7% | 37% | 8% | 3 | 20%
CC(Sc1nnc(-c2ccncc2)n1C)C(=O)Nc1nccs1 (centres undefined) | -7 | -3% | 7% | 5% | -5 | u
CC(C)CC(NC(=O)C(COC(C)(C)C)NC(=O)C(Cc1ccc(O)cc1)NC(=O)C(CO)NC(=O)C(Cc1c[nH]c2ccccc12)NC(=O)C(Cc1cnc[nH]1)NC(=O)C1CCC(=O)N1)C(=O)NC(CCCN=C(N)N)C(=O)N1CCCC1C(=O)NNC(N)=O (centres undefined) | 15 | x | 5% | x | -8 | -12%
Cc1ccccc1CN(c1ccc(C(=O)NCc2ccccn2)cc1)S(C)(=O)=O | -9 | 0% | 1% | 15% | -1 | 20%
COc1ccc(C(=O)Cn2c(C(C)=O)nc3ccccc32)cc1 | x | 45% | x | u | x | x
CCc1cccc(NC(=O)CCc2c(C)nn(-c3ccc(N4CCCCC4)nn3)c2C)c1 | 95* | -22% | 26% | u | 40* | u
Cc1ccc(C(=O)OC(C)C(=O)N(C)C2CCCCC2)cc1S(=O)(=O)N1CCCCC1 (centres undefined) | x | -8% | 12µM* | u | x | u
CCC(c1nnnn1Cc1ccccc1)N1CCN(C(=O)c2ccco2)CC1 (centres undefined) | -22 | -8% | -22% | -1% | 1 | 2%
CN(C(=O)c1cc(-n2cnnc2)ccc1Cl)c1ccccc1 | 43* | -5% | 43% | 4% | 17* | 71%
COc1cccc(-c2nc(C(=O)NCC3CCCO3)cc3c2[nH]c2ccccc23)c1 (centres undefined) | -12 | -4% | u | 11µM* | -3 | 8.3µM*
C=CCn1c(SCc2cc(=O)n3ccsc3n2)nc2scc(C3CC3)c2c1=O | -6 | -5% | u | u | -5 | 4.1µM*
Cc1ccc(C(=O)NC(=S)N2CCCC2)cc1 | 15 | 113% | u | 3% | 11 | u
COc1cnn(-c2cccc(C)c2)c(=O)c1Cl | 15 | 8% | 9% | 8% | 19* | 150%
O=[N+]([O-])c1ccc(N2CCN(C(=S)NC3CCCCC3)CC2)cc1 | -2 | -6% | 0.52µM* | -24% | 6 | 121%
CC(C)Oc1nc(-c2ccc(Cl)cc2)nc2ccccc12 | 10 | 8% | 23% | -10% | 1 | 58%
Brc1ccc(/C=N/Nc2ccccn2)cc1 | 182* | -16% | 56% | -22% | 40* | u
Cc1cnc(C(=O)OCC(=O)Nc2ccc(OCc3ccccc3)cc2)cn1 | x | -5% | 324% | 27% | x | 331%
CC(C)(C)C1CCC(CN2CCC(CN3C(=O)C(=O)NC[C@@H]3Cc3ccccc3)CC2)CC1 (some centres undefined) | x | 7% | x | -23% | x | x
Fc1ccc(Nc2c3c(nc4ccccc24)CCC3)cc1 | -5 | -8% | u | 14µM* | -2 | -3%
O=c1c2ccccc2nc(/C=C/c2c[nH]c3ccccc23)n1CCO | 65* | 8% | u | u | 38* | 20%
COC(=O)COc1c(/C=C\c2nc(O)c([N+](=O)[O-])c(=O)[nH]2)cccc1OC | -12 | 9% | u | 13% | -2 | u
COc1ccc(OC)c2c1cc(C(=O)N[C@@H](C)C(=O)N[C@@H](C(=O)O)c1ccccc1)n2C | -4 | 0% | 19% | 14% | -1 | 2%
CS(=O)(=O)N1N=C(c2ccccc2)CC1c1ccc2nccnc2c1 (centres undefined) | 63* | -10% | 32% | 33% | 18 | -3%

Bioassay records deposited in PubChem by National Center for Advancing Translational Sciences (NCATS).
